# In the library only some 7.4% were active in any assay of this set; here they are far more common.
# NPC1 promoter act: qHTS Assay for NPC1 Promoter Activators | Huh7 NPC1 promoter luciferase reporter, 24 h | Potency, µM (top dose mostly 9.22 µM), hits mostly activators | actives 2.4% (n = 320,000); note: nearly all actives have a fitted effect of over 60% in size
#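 NPC1 promoter–luciferase Huh7 cells; 24 h compound; luminescence.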
# ELG1 genotox: qHTS screen for small molecules that induce genotoxicity in human embryonic kidney (HEK293T) cells expressing luciferase-tagged ELG1. HEK293T ELG1-luciferase reporter, luminescence, 16 h. Potency, µM (series often up to 46 µM), actives largely listed as activators. actives 1.3% (n = 330,000). AID 504466, 2011; note: nearly all actives have a fitted effect of over 60% in size
#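 Genotoxicity was scored as increased ELG1-luciferase reporter signal, measured by ONE-Glo luminescence (30 min, room temperature). Compound or vehicle exposure of the HEK293T reporter cells lasted 16 hr at 37°C.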
# Rab9 prom act: qHTS Assay for Rab9 Promoter Activators | Huh7 Rab9 promoter-luciferase reporter, luminescence, 24 h | Potency, µM (titrated, usually from 9.22 µM), hits mostly activators | actives 2.8% (n = 320,000) | AID 485297, 2010; note: nearly all actives have a fitted effect of over 60% in size
#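 Huh7 cells stably carrying a Rab9 promoter-luciferase reporter, 1500 cells per well in OP-MEM I with 10% FBS, treated with compound 24 hours at 37C. Luciferase activity read by luminescence after 10 minutes with Amplite reagent.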
# FLuc modulator: qHTS profiling assay for firefly luciferase inhibitor/activator using purifed enzyme and Km concentrations of substrates (counterscreen for miR-21 project); Luciferin 4-monooxygenase (Photinus pyralis), P08659; Potency, µM (top dose mostly 57.5 µM), usual class: inhibitors; actives 6.9% (n = 360,000); AID 588342, 2011; purified FLuc, Km substrates, luminescence inhibition; note: nearly all actives have a fitted effect of over 55% in size
# Target sequence (P08659 whole entry, looked up): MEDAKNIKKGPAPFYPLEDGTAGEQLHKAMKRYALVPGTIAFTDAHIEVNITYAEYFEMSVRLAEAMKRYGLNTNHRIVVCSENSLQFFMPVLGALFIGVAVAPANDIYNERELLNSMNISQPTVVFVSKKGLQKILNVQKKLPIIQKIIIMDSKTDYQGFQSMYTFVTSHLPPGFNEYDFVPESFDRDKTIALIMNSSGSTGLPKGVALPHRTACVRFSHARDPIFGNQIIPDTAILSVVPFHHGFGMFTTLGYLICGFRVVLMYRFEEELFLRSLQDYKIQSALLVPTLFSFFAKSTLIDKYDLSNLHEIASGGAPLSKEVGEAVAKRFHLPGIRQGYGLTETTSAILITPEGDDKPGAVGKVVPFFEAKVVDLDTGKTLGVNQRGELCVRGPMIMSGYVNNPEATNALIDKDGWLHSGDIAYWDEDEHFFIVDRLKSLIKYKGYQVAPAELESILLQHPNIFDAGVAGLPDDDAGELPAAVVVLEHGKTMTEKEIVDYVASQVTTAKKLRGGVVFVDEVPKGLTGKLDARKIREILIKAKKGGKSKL
#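 Biochemical qHTS of compounds, final roughly 60 µM downward over six points, against 10 nM purified firefly luciferase using Km concentrations of substrates (10 uM D-luciferin, 10 uM ATP) in Tris acetate pH 7.5 buffer; luminescence output.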
# SMN2 splice enh: qHTS Assay for Enhancers of SMN2 Splice Variant Expression; HEK293 SMN2-luciferase splicing reporter, luminescence, 30-36 h; Potency, µM (highest dose often 46.1 µM), actives largely listed as activators; actives 2.8% (n = 210,000); note: nearly all actives have a fitted effect of over 55% in size
#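 qHTS luciferase splicing reporter: luminescence rises when SMN2 exon 7 is included in transfected HEK293 cells. Compound exposure lasted 30-36 h at 37C, with 4.5 mM final sodium butyrate as control, followed by a ONE-Glo read.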
# Numbers stand for hits; . = inactive; ? = inconclusive; / = no result shown; ! = not confirmed by another sample; [ ] = dose if it differs, or a comment. Calls come from the whole dose curve; as a rule, active = well fitted curve in the direction sought with a large enough effect; inconclusive = small, poorly fitted or top-dose-only effect, or another doubt; inactive = no such curve, though single readings can be large; an effect the other way counts as inactive or inconclusive.
SMILES,NPC1 promoter act,ELG1 genotox,Rab9 prom act,FLuc modulator,SMN2 splice enh
COc1ccc(N2CCN(C(=O)C3CCN(C(=O)c4ccc([N+](=O)[O-])cc4)CC3)CC2)cc1,.,.,.,.,/
CCOC(=O)c1ccc(Nc2nc(N)c3cc(OC)c(OC)cc3n2)cc1,.,.,.,7.6µM,.
Cc1cc(N2CCCCC2)n2nc(C)c(-c3ccccc3)c2n1,.,.,.,19µM,/
Cn1cc(CNC(=O)c2cnn3c2NC(=C2CC2)C=C3C(F)F)cn1,/,/,/,.,/
Cc1ccc(-n2ncc3c(NCCCN4CCOCC4)ncnc32)cc1Cl,/,/,/,9.5µM,/
CCCC(=O)Oc1ccc(-c2nccc(C(OC)OC)n2)cc1,.,.,?,13.5µM,.
OCC1O[C@H]([S-])[C@H](O)[C@@H](O)[C@@H]1O.[Au+] (some centres not stated),.,/,.,/,/
Cc1sc2nc(-c3ccccc3)[nH]c(=O)c2c1-c1ccccc1,.,.,.,.,.
Cc1ccc(SCCSc2nc(N)cc(=O)[nH]2)cc1,.,.,.,?,/
Cc1ccc(Cl)cc1-n1ncc2c(NC3CCCCCC3)ncnc21,/,/,/,.,/
NC(=O)c1ccccc1NC(=O)c1ccc(-c2ccc(Br)cc2)o1,/,/,/,/,.
O=C(Nc1cccc2ccccc12)c1ccccc1Cl,.,.,.,.,/
O=C(CCc1nc2cccnc2n1Cc1cccs1)Nc1cccc(C(F)(F)F)c1,/,/,/,.,.
COc1ccc(-c2nc3ccccc3o2)cc1NC(=O)c1cccc2c(Cl)cccc12,/,/,/,.,.
O=C(c1cnn(-c2nc3ccccc3s2)c1)c1ccccc1O,3.5µM,?,?,3µM,.
CCC1CCCCN1C(=O)COC(=O)CN(C)S(=O)(=O)c1ccc(NC(C)=O)cc1 (configuration not stated),.,.,.,.,/
Cc1ccc(-c2ccc(/C=C(\C#N)C(N)=S)n2C)cc1,?,.,?,4.78µM,/
CCC(=O)Nc1sc2c(c1C#N)CCCCC2,.,.,?,.[2.3 µM],?
C=CCn1c(C)cc(C(=O)COc2nncc3ccccc23)c1C,1.41µM,10.3µM,?,15.1µM,?
CCCCOC(=O)c1ccc(Nc2ccc([N+](=O)[O-])cn2)cc1,.,.,.,.,.[1.84 µM]
CC1=NN(C(N)=S)C(=O)C1N=Nc1cccc(C(=O)O)c1 (configuration not stated),?,.,2.5µM,4.8µM,/
COc1cc(C(=O)/C=C/c2cccnc2)ccc1O,.,.,.,19µM,/
Cc1ccc2nc(SCn3nnc4ccccc4c3=O)[nH]c2c1,2.51µM,?,1.78µM,4.78µM,2.82µM
CN(C)c1ccc(/C=c2\sc3n(c2=O)CCCN=3)cc1,0.398µM,?,0.316µM,0.239µM,1.58µM
Nc1ncnc2c1ncn2[C@@H]1O[C@H](CNC(=O)[C@@H](N)Cc2ccc(C(F)(F)F)cc2)[C@@H](O)[C@H]1O,/,.,/,/,/
SMILES,NPC1 promoter act,ELG1 genotox,Rab9 prom act,FLuc modulator,SMN2 splice enh
C=CCn1c(N)c(C(=O)Nc2ccc(C)cc2)sc1=S,?,?,2.82µM,1.2µM,.
CC(C)(CNC(=O)COc1ccccc1Cc1ccccc1)N1CCOCC1,.,.,.,.,/
Cc1ccc(S(=O)(=O)N(C)C)cc1[N+](=O)[O-],.,.,.,.,/
Oc1c(Cl)cc(Cl)cc1/C=N/NC(=S)NC1CC2C=CC1C2 (configuration not stated),.,.,.,?,/
Cc1cc(C)n2nc(C(=O)NCc3ccccc3)cc2n1,.,.,.,.,.
COC(=O)c1sc2nc(C)cc(C)c2c1N,.,.,.,?,/
COc1ccc(C(=O)NCC(=O)c2ccccc2)cc1,2.82µM,9.2µM,3.55µM,12µM,/
CCOc1ccc(NS(=O)(=O)c2ccc(-c3cc(C)no3)s2)cc1,/,/,/,.,/
O=C(NC(=S)Nc1ccc2oc(=O)ccc2c1)c1ccccc1F,.,.,.,.,/
CC1CCC(=NNC(=O)Cc2ccccc2)CC1 (configuration not stated),.,.,.,.,.
CN(C)/C=C/C(=O)c1ccc2noc(-c3ccc(F)cc3)c2c1,.,.,.,?,/
COc1ccc(NC(=O)c2oc3ccccc3c2NC(=O)Cc2coc3c(C)c(C)ccc23)cc1,/,/,/,.,.
C=CCNc1nc(-c2cc3ccccc3o2)cs1,1µM,0.52µM,0.63µM,0.34µM,0.56µM
Cc1ccc(C(=O)N2CCN(c3ccc(NC(=O)c4ccc(Br)o4)cc3)CC2)cc1,.,.,.,.,.
Cc1nn(-c2ccccc2)c(Cl)c1/C=N/NC(=O)c1ccc(NS(=O)(=O)c2cccs2)cc1,?,?,?,0.849µM,12.6µM
Cc1ccc(-c2cc(C(=O)O)c3ccccc3n2)s1,.,?,.,2.69µM,/
Cc1cc(C)c(NC(=O)C(=O)NCCc2csc(-c3ccc(F)cc3)n2)c(C)c1,/,/,/,.,/
Cc1ccc(-c2cc(C(=O)N/N=C/C(Br)=C/c3ccccc3)n[nH]2)o1,.,.,.,24µM,.
O=C(O)c1cc(-c2ccc(/C=C3\NC(=O)N(c4ccc(Cl)cc4)C3=O)o2)ccc1Cl,.,.,.,19µM,.
COc1ccc(S(=O)(=O)N2CCCOC2CNC(=O)C(=O)NCc2ccncc2)cc1 (configuration not stated),.,.,.,.,/
COc1ccc(/C=C/C(=O)NC(=S)NNC(=O)c2cccnc2)cc1,.,.,.,24µM,.
c1ccc(-c2cc(-c3nc4ccccc4[nH]3)c3ccccc3n2)cc1,.,.,.,?,.
CC1=NOC(=O)/C1=C\c1ccc(-c2ccc(Br)cc2)o1,.,.,.,8.5µM,.
O=C(O/N=C1\CCCc2ccccc21)c1cccs1,.,.,.,1.3µM,.
COc1ccc2nc(N3C(=O)/C(=C/c4ccccc4)NC3=S)sc2c1,.,.,.,10.7µM,.
SMILES,NPC1 promoter act,ELG1 genotox,Rab9 prom act,FLuc modulator,SMN2 splice enh
CC(C)(C)C(=O)Nc1nc2cc3c(cc2s1)OCO3,2µM,?,1.1µM,4.8µM,/
CCOC(=O)c1ccc(NC(=O)CSc2nnc(NC(=O)c3ccc(S(=O)(=O)N4CCOCC4)cc3)s2)cc1,.,.,.,1.69µM,?
O=C(O)c1ccc(/C=C/c2nc3ccccc3c(=O)[nH]2)cc1,.,.,.,15.1µM,/
CCOC(=O)Cn1cc(C(=O)c2cccs2)c2ccccc21,.,.,.,?,0.141µM
CC(C)c1ccc(C2Sc3ccccc3NC3=C2C(=O)c2ccccc23)cc1 (configuration not stated),/,/,/,6.01µM,.
FC(F)(F)c1cc(Cl)c2nc(-c3ccccc3)cn2c1,?,?,?,1.9µM,14µM
CC(=O)c1cccc(NS(=O)(=O)c2ccc(N/C=C\C(=O)c3ccc(C)cc3)cc2)c1,.,.,.,.,.

# Bioassay records (PubChem BioAssay)
